Only some compounds are listed: those with a hit (about 4.2% of all), similar ones and a draw of the others.
CCHF vOTU inh – CCHFV vOTU protease inhibitors, primary screen, biochemical, Pep-AMC substrate, fluorescence. Crimean-Congo hemorrhagic fever virus L polyprotein viral ovarian tumor (vOTU) protease …. actives 0.55% (n = 370,000). inhibition, % at 11.5 µM; in the data active = inhibition above about 30%
FBA Mtb inh – Mtb FBA enzyme inhibitors, primary screen, biochemical, fluorescence, strain H37Rv | AID 588726, 2011 | Fructose-bisphosphate aldolase (Mycobacterium tuberculosis (strain ATCC 25618 / H37Rv)), … | purified M. tuberculosis FBA, fluorescence read-out | actives 2.3% (n = 360,000) | inhibition, % at 1 µM
Target sequence (P9WQA3 whole entry, looked up): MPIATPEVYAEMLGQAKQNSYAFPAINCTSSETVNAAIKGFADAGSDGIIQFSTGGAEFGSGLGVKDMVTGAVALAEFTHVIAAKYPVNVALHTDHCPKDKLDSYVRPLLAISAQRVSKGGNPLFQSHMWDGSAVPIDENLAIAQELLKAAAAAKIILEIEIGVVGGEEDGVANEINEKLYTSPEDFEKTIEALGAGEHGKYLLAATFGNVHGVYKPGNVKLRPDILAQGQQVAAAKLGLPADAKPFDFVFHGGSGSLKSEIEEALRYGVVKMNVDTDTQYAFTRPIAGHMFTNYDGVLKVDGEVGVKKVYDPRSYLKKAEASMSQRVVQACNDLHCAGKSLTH
Mtb betalactam – beta-lactam sensitization of Mtb H37Rv, H37Rv; actives 0.27% (n = 330,000); M. tuberculosis H37Rv growth with meropenem, percent inhibition; AID 434955, 2010; inhibition, % at 25 µM; call rule not given here;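 note: growth measured after seven days incubation then overnight dye step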
GDH-TPI counter-1 – GDH-TPI coupling enzyme inhibitors, primary screen, artefact control for M. tuberculosis FBA inhibitor project, biochemical, absorbance, full deck | GDH-TPI coupled enzyme counterscreen, NADH absorbance | inhibition, % at 4.8 µM | actives 1.2% (n = 360,000) | AID 588335, 2011; in the data active = inhibition above about 30%
RecA splice inh – Mtb RecA intein splicing inhibitors, primary screen, biochemical, fluorescence, HTS. Protein RecA (Mycobacterium tuberculosis (strain ATCC 25618 / H37Rv)), P9WHJ3. cell-free RecA intein splicing. inhibition, % (concentration not given with the values). actives 0.75% (n = 290,000); in the data active = inhibition above about 30%; inconclusive = no clear call, values can overlap the other calls
Mtb FBA confirm – M. tuberculosis aldolase blockers, biochemical, fluorescence, strain H37Rv, confirmation; shares compounds with FBA Mtb inh; purified M. tuberculosis FBA, fluorescence read-out; inhibition, % at 1 µM; actives 78% (n = 5,600)
GDH-TPI counter-2 – GDH-TPI coupling enzyme inhibitors, artefact control for M. tuberculosis FBA inhibitor project, biochemical, fluorescence, high throughput | inhibition, % at 1 µM | shares compounds with FBA Mtb inh | GDH-TPI coupled enzyme counterscreen | actives 81% (n = 5,600); in the data active = inhibition above about 10%
Large screens that a line does not name were inactive (follow-up assays come after a bar, where shown). Cut-off read from the data, not from the text of the source, unless noted: active = inhibition above about 27%; inactive = the rest.

CC(C)[C@H]1Cn2nncc2Cn2c3ccccc3c(=O)n21	none (no result: FBA Mtb inh, Mtb betalactam, GDH-TPI counter-1, RecA splice inh)
Cn1ccc2c(-c3ccc(C(F)(F)F)cc3)cc3c(c21)C1CCC3O1 (stereo unspecified)	FBA Mtb inh 93 (no result: Mtb betalactam, GDH-TPI counter-1, RecA splice inh) | Mtb FBA confirm 98 | GDH-TPI counter-2 69
Cc1ccc(-c2nnc(NC(=O)c3ccco3)s2)cc1	none
CCN(CC)Cc1c(O)ccc2c(=O)c(-c3ccccc3)coc12	FBA Mtb inh 69 | Mtb FBA confirm 61 | GDH-TPI counter-2 43
O=C(CC1CCCC1)N[C@@H](Cc1cccnc1)C(=O)N1CCC[C@H]1C(=O)NC1CCCC1	none (no result: FBA Mtb inh, Mtb betalactam, GDH-TPI counter-1, RecA splice inh)
CC(=O)OCCNc1cc(Sc2nc3ccccc3[nH]2)c2nonc2c1[N+](=O)[O-]	none
CCN(CC)C(=O)c1ccc2c(c1)NC(=O)C(C)(C)O2	none (no result: FBA Mtb inh, Mtb betalactam, GDH-TPI counter-1, RecA splice inh)
CC(C)N(c1ccccc1)c1ccc(NC(=O)[C@@H]2O[C@H](CO)[C@H](O)[C@H](O)[C@H]2O)cc1	none (no result: Mtb betalactam, RecA splice inh)
COc1ccc2cc(CCNC(=O)c3ccc(S(=O)(=O)N4CCOCC4)cc3)c(=O)[nH]c2c1	FBA Mtb inh 79 | Mtb FBA confirm 105 | GDH-TPI counter-2 85
COC(=O)c1sc2ccccc2c1N	FBA Mtb inh 79 | Mtb FBA confirm active | GDH-TPI counter-2 active
O=C(N[C@@H](Cc1cccnc1)C(=O)N1CCC[C@H]1C(=O)NCc1ccccc1)c1ccc(Cl)cc1Cl	none (no result: FBA Mtb inh, Mtb betalactam, GDH-TPI counter-1, RecA splice inh)
COc1cccc(C2CN(c3ccc(F)cc3F)N=C2c2cccs2)c1OC (stereo unspecified)	FBA Mtb inh 86 | Mtb FBA confirm 168 | GDH-TPI counter-2 120
O=C(CCCCCn1c(=S)[nH]c2ccc(N3CCOCC3)cc2c1=O)NCc1ccc2c(c1)OCO2	FBA Mtb inh 44 | Mtb FBA confirm active | GDH-TPI counter-2 active
CN(C)CCNC(=O)c1cccc2nc3c(ccc4ccccc43)nc12	none (no result: Mtb betalactam, RecA splice inh)
CCc1cc(=O)oc2cc(C)cc(OCC(C)=O)c12	FBA Mtb inh 77 | Mtb FBA confirm 56 | GDH-TPI counter-2 46
CCOC(=O)NN1C(=O)c2ccccc2NC1(C)C	FBA Mtb inh 104 | Mtb FBA confirm 136 | GDH-TPI counter-2 112
O=C(NNC(=O)c1cc(Cl)ccc1O)c1ccc(NS(=O)(=O)c2cccs2)cc1	FBA Mtb inh 29 | Mtb FBA confirm active | GDH-TPI counter-2 active
COc1cccc(-c2nc3ccc(C(=O)NC(C)Cc4cccnc4)cc3o2)c1 (stereo unspecified)	FBA Mtb inh 43.2 | Mtb FBA confirm 64.5 | GDH-TPI counter-2 31.7
Cc1ccccc1/C=C\c1nc2ccccc2c(=O)[nH]1	none
O=C(Cc1ccc([N+](=O)[O-])cc1)OCc1ccc([N+](=O)[O-])cc1	none
Cc1cc(Nc2cccc(C(F)(F)F)c2)cc(=O)n1-c1cccc(C(F)(F)F)c1	none (no result: FBA Mtb inh, Mtb betalactam, GDH-TPI counter-1, RecA splice inh)
COc1ccc(-c2cc3nc(-c4ccccc4)cc(N4CCN(C(C)=O)CC4)n3n2)cc1	FBA Mtb inh 70 (no result: Mtb betalactam, RecA splice inh) | Mtb FBA confirm inactive | GDH-TPI counter-2 inactive
CCN(CC)c1ccc(-c2c(C#N)c(N)nc(OC)c2C#N)cc1	FBA Mtb inh 55.3 | Mtb FBA confirm 34.2 | GDH-TPI counter-2 24.7
COc1ccccc1C1CN(c2ccccc2)N=C1c1cccs1 (stereo unspecified)	FBA Mtb inh 85 | Mtb FBA confirm inactive | GDH-TPI counter-2 inactive
COc1ccc(-c2cc(C(=O)N3CCCC(C(F)(F)F)C3)c3ccccc3n2)cc1 (stereo unspecified)	FBA Mtb inh 96 (no result: RecA splice inh) | Mtb FBA confirm inactive | GDH-TPI counter-2 inactive
COc1cc(/C=C2/S/C(=N/S(=O)(=O)c3ccccc3)NC2=O)c([N+](=O)[O-])cc1OC	none
COC(=O)c1ccc(C(=O)OC)c(NC(=O)CCC(=O)O)c1	FBA Mtb inh 28 | Mtb FBA confirm 33 | GDH-TPI counter-2 23
Cc1ccc(C(=O)Nc2ccc(C(=O)/C=C/c3cccs3)cc2)cc1	none
c1ccc2nc3[nH]cnc3nc2c1	FBA Mtb inh 42 | Mtb FBA confirm 154 | GDH-TPI counter-2 101
CCOC(=O)N1CCN(C(=O)COC(=O)c2ccccc2NCCO)CC1	FBA Mtb inh 107 | Mtb FBA confirm 77 | GDH-TPI counter-2 78
COc1ccc(-c2c(Cc3ccccc3)nc(NC(=O)c3ccccc3)n2Cc2ccc(OC)cc2OC)cc1	none (no result: FBA Mtb inh, Mtb betalactam, GDH-TPI counter-1, RecA splice inh)
CN(C)/C=N/c1nc2nccc(-c3ccccc3)n2n1	FBA Mtb inh 51.7 | Mtb FBA confirm 132.0 | GDH-TPI counter-2 105.6
O=C(NCc1ccco1)C1CCCN(c2ncccn2)C1 (stereo unspecified)	none (no result: FBA Mtb inh, Mtb betalactam, GDH-TPI counter-1, RecA splice inh)
COc1cc(S(C)=O)ccc1-c1nc2ncccc2[nH]1 (stereo unspecified)	FBA Mtb inh 55.4, GDH-TPI counter-1 32.4 (no result: RecA splice inh) | Mtb FBA confirm 89.6 | GDH-TPI counter-2 72.5
COC(=O)c1ccc(C(=O)OC)c(NC(=S)N2CCN(C)CC2)c1	FBA Mtb inh 33 | Mtb FBA confirm 198 | GDH-TPI counter-2 174
CCc1cc2c(-c3ccccc3)cc(=O)oc2c(CN2CCOCC2)c1O	none
COCCN1C(=O)C2=C(C1=O)C1N(C)c3ccccc3[C@@]13C[C@@H](CO)N(C(C)=O)C3=N2 (stereo partly specified)	none (no result: FBA Mtb inh, Mtb betalactam, GDH-TPI counter-1, RecA splice inh)
CN(C)/C=N/c1nc2nccc(-c3ccc(Cl)cc3)n2n1	FBA Mtb inh 72.2 | Mtb FBA confirm inactive | GDH-TPI counter-2 inactive
O=C(OCC(=O)N(CCc1ccccc1)Cc1ccccc1)c1ccccc1NCCO	FBA Mtb inh 66 | Mtb FBA confirm 164 | GDH-TPI counter-2 106
O=C(NCCc1c[nH]c2ccccc12)OCc1cn(Cc2cc(F)ccc2F)nn1	none (no result: FBA Mtb inh, Mtb betalactam, GDH-TPI counter-1, RecA splice inh)
Cc1c(Cc2ccccc2)c(=O)oc2cc(OCc3ccc(C(=O)O)cc3)ccc12	none
COc1cc(C2C(C#N)=C(N)OC3=C2C(=O)CCC3)cc2c1OCO2 (stereo unspecified)	none
O=C(Nc1ccc(F)cc1)OC1CC2CC1[C@H]1CCCCN1C2 (stereo partly specified)	none (no result: FBA Mtb inh, Mtb betalactam, GDH-TPI counter-1, RecA splice inh)
N#Cc1c(-c2ccc(F)cc2)cc(-c2cccnc2)nc1N	Mtb betalactam inconclusive
COc1ccc(Oc2c(Cl)cnn(CC(=O)C(c3ccccc3)c3ccccc3)c2=O)cc1	none (no result: FBA Mtb inh, Mtb betalactam, GDH-TPI counter-1, RecA splice inh)
N#Cc1c(N)oc(-c2ccco2)c1-c1ccco1	FBA Mtb inh 33 | Mtb FBA confirm 42 | GDH-TPI counter-2 26
